Results published in PubChem BioAssay (NCI).
Compounds without any hit were thinned out: in the full panel of roughly 83,000, 20% have a hit.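 Note: values are percent growth. 100 is the growth of untreated cells, values between 100 and 0 indicate rising inhibition; between -100 and 0 indicates cell death.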 Calls of active or inactive are those of the source. Rule for the calls: active = growth percent below 10; inactive = the rest.

System: HCT-15 colon
Assay: NCI-60 one-dose screen, 48 h (100 = growth as untreated, 0 = no growth, -100 = all killed)
Conditions: 10 µM unless noted

SMILES | growth
NC(N)=Nc1ccc(Oc2cccc(Nc3cccc(C(F)(F)F)c3)c2)cn1 | -64.9% (active)
O=C(CSc1nc2ccccc2c(=O)n1-c1ccccc1)Nc1cccc(C(=O)/C=C/c2ccccc2)c1 | 76.4% (inactive)
COc1ccc(/C(N)=N/C(N)=N/c2nc3ccccc3s2)cc1 | 62.6% (inactive)
Cc1cccc(/C=C/C(=O)Nc2ncc(Cc3cccc(C)c3)s2)c1 | 17.5% (inactive)
COc1c(N2CC3CCCNC3C2)c(F)cc2c(=O)c(C(=O)N/N=C/c3ccc(Br)cc3)cn(C3CC3)c12 (stereo not given) | 1.76% (active)
O=C(c1ccc(O)cc1)[C@@H]1CN[C@@]2(C(=O)Nc3ccccc32)[C@H]1c1ccc(F)cc1 | 94.8% (inactive)
Nc1nc(Nc2ccccc2SSc2ccccc2Nc2nc(N)nc(-c3ccc4ccccc4c3)n2)nc(-c2ccc3ccccc3c2)n1 | 66.9% (inactive)

System: HT29 colon
Assay: as above
Conditions: 10 µM unless noted

SMILES | growth
C=C(C=O)[C@@H]1CC[C@]2(C)[C@H](CC=C3[C@H]4[C@@H](C)[C@H](C)CC[C@]4(C(=O)OC)CC[C@]32C)[C@@]1(C)CCC#N | -37.4% (active)
COc1ccc([C@@H]2c3[nH]c4ccccc4c3C[C@H]3C(=O)N(C4CCN(CC5CCCCC5)CC4)CC(=O)N23)c(OC)c1 | 1.45% (active)
c1ccc(C(c2nc3ncncc3[nH]2)N2CSc3nc4ncncc4n3C2)cc1 (stereo not given) | 42.7% (inactive)
Cc1occc1-c1nc2s/c(=C/c3ccc(-c4cc(C(F)(F)F)ccc4Cl)o3)c(=O)n2n1 | 106% (inactive)
CNCc1cccc2c1OCCCCCCC(C)(O)CC(C)(C)S(=O)(=O)c1ccc(cc1)-c1cnc(N)c(n1)C(=O)N2 (stereo not given) | -8.67% (active)
CS(=O)(=O)c1ncc(-c2ccccc2)cn1 | 105% (inactive)
CCOC(=O)c1c(N)c(C#N)cn1-c1cc(OC)c(OC)c(OC)c1 | 107% (inactive)
CCCCCc1ccc(S(=O)(=O)Nc2cc(-c3csc(NC(=O)CN4CCN(C)CC4)n3)ccc2OC)cc1 | -31.1% (active)
Cc1nc2ncc(-c3ccc4ncnc(NCc5ccccc5)c4c3)cc2[nH]1 | 82.8% (inactive)
C=C(C=O)[C@@H]1CC[C@]2(COC(C)=O)CC[C@]3(C)C(CC[C@@H]4[C@@]5(C)CC[C@H](OC(C)=O)C(C)(C)[C@@H]5CC[C@]43C)[C@@H]12 (stereo not given in full) | 4.87% (active)
Cc1ccc(S(=O)(=O)N(CC[C@@H]2C[C@H]2c2cc3ccccc3o2)S(=O)(=O)c2ccc(C)cc2)cc1 | 94% (inactive)
COC(=O)c1ccc(NC2=C/C(=N/S(=O)(=O)c3ccc(C(=O)O)cc3)c3ccccc3C2=O)cc1 | 112% (inactive)
O=C(CCn1c[n+](CC(=O)c2ccc(F)cc2)c2ccccc21)Nc1cccc2cccnc12 | 58.6% (inactive)
CC1(C)CC[C@]2(C(=O)O)CC[C@]3(C)C(=CC[C@@H]4[C@@]5(C)CC/C(=N\OCCC#N)C(C)(C)[C@@H]5CC[C@]43C)[C@@H]2C1 | 109% (inactive)
COc1ccc([C@@H]2[C@@H](O)C(=O)N2c2cc(OC)c(OC)c(OC)c2)cc1F | -31.9% (active)
CCOC(=O)c1c(Nc2ccccc2)nn2c(-c3ccccc3)ccnc12 | 84.4% (inactive)
Cc1cc(C)c2sc(=O)n(Cc3nnc(SCCC(=O)O)o3)c2n1 | 110% (inactive)
C=CCn1c(SCC(=O)Nc2ccc(C(=O)/C=C/c3cccc([N+](=O)[O-])c3)cc2)nnc1-c1c[nH]c2ccccc12 | 98.4% (inactive)
Cc1ccc(NC(=O)N[C@@H](Cc2cc(F)cc(F)c2)C(=O)NC2C(=O)N3C[C@H](O)C[C@H]3C(=O)N3CCCC[C@H]3C(=O)N[C@@H](CO)C(=O)N3C[C@H](C)C[C@H]3C(=O)O[C@H]2C)c(F)c1 (stereo not given in full) | 42.8% (inactive)

SMILES | growth
C#C[C@]1(O)CC[C@H]2[C@@H]3CC=C4c5sc(-c6ccc7c(c6)OCO7)nc5CC[C@]4(C)[C@H]3CC[C@@]21C | 8.04% (active)
CCCCCc1ccc(S(=O)(=O)Nc2cccc(-c3csc(NC(=O)CN4CCN(C)CC4)n3)c2)cc1 | 25.5% (inactive)
CCCn1cnc2c(c1=N)C(c1ccc(F)cc1)c1sc3c(CC)cccc3c1O2 (stereo not given) | 9.3% (active)
O=C(NCCn1ccnc1)c1ccc(-c2nc3ccc4[nH]ncc4c3c3c2CCCC3)cc1 | 88.4% (inactive)
COc1cccc(O)c1/C=C(/C)c1ccc2c(OC)cccc2[o+]1 | 118% (inactive)
NS(=O)(=O)c1ccc(-n2cc(CN3CCCCC3)nn2)cc1 | 96.7% (inactive)
O=S(=O)(NCCNc1nccc(-n2cnc3ccccc32)n1)c1ccc(Cl)cc1 | 103% (inactive)
COC(=O)C1(C)CCC[C@]2(C)[C@H]3C[C@H]4C(C(C)C)=C[C@]3(CC[C@@H]12)[C@H]1[C@@H]4[C@@H](OC(=O)c2ccco2)CC[C@@H]1OC(=O)c1ccco1 (stereo not given in full) | 116% (inactive)
CCCn1cnc2c(c1=N)C(c1ccc(OC)cc1)c1sc3c(C)cccc3c1O2 (stereo not given) | 7.24% (active)
COc1cc(-c2nn(C(C)(C)C)cc2-c2ccnc(NCCCNS(=O)(=O)c3cccc(F)c3)n2)ccc1Cl | 65.1% (inactive)
CC1(C)CC[C@]2(CN)CC[C@]3(C)C(=CC[C@@H]4[C@@]5(C)CCCNC(C)(C)[C@@H]5CC[C@]43C)[C@H]2C1 | 40.7% (inactive)
NC(=O)c1cccc(C#CCNC[C@H]2C[C@@H](n3ccc4c(Cl)ncnc43)[C@H](O)[C@@H]2O)c1 | 105% (inactive)
NC(N)=Nc1ccc(Oc2cccc(Nc3cccc(C(F)(F)F)c3)c2)cn1 | 14.6% (inactive)
O=C(CSc1nc2ccccc2c(=O)n1-c1ccccc1)Nc1cccc(C(=O)/C=C/c2ccccc2)c1 | 96.4% (inactive)
COc1ccc(/C(N)=N/C(N)=N/c2nc3ccccc3s2)cc1 | 104% (inactive)
Cc1cccc(/C=C/C(=O)Nc2ncc(Cc3cccc(C)c3)s2)c1 | 2.82% (active)
COc1c(N2CC3CCCNC3C2)c(F)cc2c(=O)c(C(=O)N/N=C/c3ccc(Br)cc3)cn(C3CC3)c12 (stereo not given) | 13.6% (inactive)
O=C(c1ccc(O)cc1)[C@@H]1CN[C@@]2(C(=O)Nc3ccccc32)[C@H]1c1ccc(F)cc1 | 110% (inactive)
Nc1nc(Nc2ccccc2SSc2ccccc2Nc2nc(N)nc(-c3ccc4ccccc4c3)n2)nc(-c2ccc3ccccc3c2)n1 | 102% (inactive)
